This is an account of results in PubChem BioAssay.

The source made the active and inactive calls.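 Rule for the calls, unless noted: active = inhibition at or above 50% at 10 µM; inactive = inhibition below 50%.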

Experiment [1] in a line: inhibitors of TNFa-induced NFkB p65 translocation, primary screen, imaging, HUVEC, MLSMR starter and 10KST1 sets (AID 438;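 active = inhibition above 20% together with a positive visual image hit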;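 note: compound added about 3h40 before a 20 min TNFalpha stimulation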;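 for inhibition: signal is the nuclear over cytoplasmic p65 intensity ratio per well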). Conditions: HUVEC TNFa-induced p65 nuclear translocation; cell count: measured here: nuclei count (cytotoxicity indicator), at 2.08 µM; inhibition: at 2 µM, stronger effect = higher value, 0% TNFa-plus-vehicle, 100% no-TNFa wells.
A short description of experiment [2]: inhibitors of mutant huntingtin aggregation, primary screen, imaging, exon1htt(103Q)mCFP cells, high-content imaging (AID 483;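 active = visual image review flags a hit and inhibition of aggregation exceeds 20%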;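 note: compound exposure lasted 3 days before fixation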;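 for nuclei count: percent of the per-plate median nuclei count of sample wells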). Conditions: exon1htt(103Q)mCFP cell line, aggregate imaging, at 2 µM; inhibition of aggregation: stronger effect = higher value; nuclei count: measured here: cell count, toxicity.
A short description of experiment [3]: inhibitors of E-selectin induction by TNFa, primary screen, imaging, HUVEC, immunofluorescence, MLSMR starter and 10KST1 sets (AID 487;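 active = visually confirmed hit in the image check and inhibition above 20%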;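 for inhibition: signal is fraction of cell area covered by stained E-selectin grains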;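 for nuclei count: 100% = median nuclei count of all wells on the same plate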). The note with it: HUVEC TNFalpha-induced E-selectin immunofluorescence imaging, at 2 µM; inhibition: stronger effect = higher value; nuclei count: measured here: cell number, toxicity.
In experiment [4] the target is Voltage-gated potassium channel subunit beta-2 (Rattus norvegicus) (UniProt P62483). As to the kind of experiment: KvBeta enzyme negative modulators, primary screen, biochemical, NADPH fluorescence (AID 622;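 active = fluorescence slope higher than the sample average by over 3 SD, cut at about -0.22 in these data, passing the limit was not always enough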;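 note: slope of raw intensity against log time taken from 70 to 1610 s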). Conditions: recombinant KvBeta, 4-cyanobenzaldehyde reduction, at 10 µM, stronger effect = higher value.
Sequence of Voltage-gated potassium channel subunit beta-2 (Rattus norvegicus) (P62483 whole entry, looked up): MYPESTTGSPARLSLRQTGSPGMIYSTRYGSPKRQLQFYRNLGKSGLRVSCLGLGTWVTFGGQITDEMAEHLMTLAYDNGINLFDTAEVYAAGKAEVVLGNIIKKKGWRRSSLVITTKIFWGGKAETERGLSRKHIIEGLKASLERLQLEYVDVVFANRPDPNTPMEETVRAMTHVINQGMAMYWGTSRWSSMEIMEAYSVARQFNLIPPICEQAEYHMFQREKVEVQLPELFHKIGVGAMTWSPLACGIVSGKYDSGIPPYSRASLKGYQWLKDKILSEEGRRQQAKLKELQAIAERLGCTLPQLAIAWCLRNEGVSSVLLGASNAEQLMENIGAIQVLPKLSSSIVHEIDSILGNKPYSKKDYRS
For experiment [5] the target is unchanged. As to the kind of experiment: KvBeta positive modulators, primary screen, biochemical, NADPH fluorescence (AID 623;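 active = NADPH fluorescence slope more negative than the mean of all samples by about 3 SD, 99.7% confidence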;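 note: fluorescence intensity change per second fitted from 20 to 320 s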). The note with it: Recombinant KvBeta, NADPH fluorescence decrease slope, 10 min; at 10 µM; stronger effect = lower value.
Experiment [6] concerns the target Alpha-2C adrenergic receptor (Homo sapiens) (UniProt P18825). Put plainly: modulators of alpha2C/GIRK thallium flux, primary screen, cell-based, HEK293 alpha2C/GIRK1/2 (AID 624;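 active = fluorescence slope after compound addition differing from the mean of all screened samples at 99.7% confidence, in either direction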;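 note: slope of fluorescence ratio to pre-addition baseline per second over 15 to 24 s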). Conditions: thallium flux BTC fluorescence, at 10 µM, actives lie on both sides.
The nature of experiment [7]: inhibitors of Sendai virus-induced IRF3 signaling, primary screen, TLR/RLR signaling modifier project, cell-based, Sendai virus stimulus, luciferase, 10K MLSCN set (AID 602276).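 Note: firefly luciferase from ISG56 promoter only with Renilla not read in this screen; 0% = Sendai virus plus DMSO and 100% = medium plus DMSO without virus.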 Conditions: HEK293 RL24 IRF3 luciferase reporter, at 10 µM, stronger effect = higher value. For orientation: In a reporter assay the amount or activity of a reporter protein is the signal.
Experiment [8] is described as follows: inhibitors of poly I:C-induced TLR3 signaling, primary screen, cell-based, poly I:C stimulus, luciferase, 10K MLSCN set (AID 602277;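 active = inhibition of the reporter signal at or above 50%; inactive = inhibition below 50%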). Conditions: HEK293-TLR3 RL24 IRF3 luciferase reporter, at 10 µM, stronger effect = higher value.

Sequence of Alpha-2C adrenergic receptor (Homo sapiens) (P18825 whole entry, looked up): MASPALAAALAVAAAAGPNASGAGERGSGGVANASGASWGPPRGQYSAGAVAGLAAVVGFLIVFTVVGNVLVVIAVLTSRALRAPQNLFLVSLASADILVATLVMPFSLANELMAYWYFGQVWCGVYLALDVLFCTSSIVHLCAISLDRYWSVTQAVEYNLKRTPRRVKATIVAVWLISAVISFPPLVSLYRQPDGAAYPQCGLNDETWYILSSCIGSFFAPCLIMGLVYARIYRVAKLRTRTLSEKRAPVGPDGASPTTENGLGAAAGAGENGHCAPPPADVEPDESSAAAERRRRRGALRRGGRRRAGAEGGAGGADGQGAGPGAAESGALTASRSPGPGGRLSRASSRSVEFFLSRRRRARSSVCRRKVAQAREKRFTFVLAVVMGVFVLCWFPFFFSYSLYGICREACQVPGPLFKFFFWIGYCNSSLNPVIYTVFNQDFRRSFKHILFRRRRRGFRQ

Broadly, the inhibition is the drop in the measured response relative to a control, in per cent. On to `O=C(c1cc(S(=O)(=O)N2CCOCC2)ccc1F)N1CCCc2ccccc21`, for which the cell count in experiment [1] was 555. The inhibition in experiment [1] was -26.9% (inactive); in experiment [3], -44.9% (inactive); in experiment [7], 12.6% (inactive); in experiment [8] it was 27.4% (inactive). Also, the inhibition of aggregation in experiment [2] is -9.6% (inactive). Moreover, the nuclei count in experiment [2] amounted to 102%; in experiment [3], 140%. Further, in experiment [4], the fluorescence slope was -0.382 (inactive). In addition, in experiment [5], the NADPH fluorescence slope is -4.2e-05 (inactive). Further, the slope in experiment [6] is 0.00518 (inactive).
Turning to `O=C(O)C1CC=CCC1C(=O)NCc1ccccc1` (stereo not given), in experiment [1], the cell count came out at 625. For the same compound, the inhibition in experiment [1] was 6% (inactive); in experiment [3], -28.4% (inactive); in experiment [7], 10% (inactive); in experiment [8], 11.4% (inactive). In addition, the inhibition of aggregation in experiment [2] was -11% (inactive). Also, the nuclei count in experiment [2] and in experiment [3] was 107% throughout. Further, the fluorescence slope in experiment [4] is -0.41 (inactive). The NADPH fluorescence slope in experiment [5] is 3.8e-06 (inactive). For the same compound, the slope in experiment [6] is 0.00502 (inactive).
Regarding `O=C(O)[C@@H]1CCCN1c1ncnc2sc3c(c12)CCC3`, the cell count in experiment [1] worked out at 434. Also, the inhibition in experiment [1] was -5.7% (inactive); in experiment [3], -149% (inactive); in experiment [7] it was 17.9% (inactive); in experiment [8] it was 13.8% (inactive). Further, the inhibition of aggregation in experiment [2] is 0.1% (inactive). The nuclei count in experiment [2] is 128%; in experiment [3], 247%. Moreover, the fluorescence slope in experiment [4] was -0.412 (inactive). Moreover, the NADPH fluorescence slope in experiment [5] is -2.3e-05 (inactive). Further, the slope in experiment [6] is 0.00577 (inactive).
Regarding `COCC(=O)Nc1cc(OC)ccc1OC`, in experiment [1], the cell count is 230. In addition, the inhibition in experiment [1] is -7% (inactive); in experiment [3], -28.5% (inactive); in experiment [7], 12.1% (inactive); in experiment [8], 31% (inactive). Besides, in experiment [2], the inhibition of aggregation is 8.8% (inactive). The figures for the nuclei count in experiment [2] and in experiment [3] were 87.6% and 84.6%, respectively. Further, the fluorescence slope in experiment [4] is -0.501 (inactive). In experiment [5], the NADPH fluorescence slope was 3.1e-05 (inactive). In experiment [6], the slope is 0.0057 (inactive).
For the compound `CC(C)c1ccc(S(=O)(=O)N2CCN(CCC(=O)Nc3ccc(N(C)C)cc3)CC2)cc1`, the cell count in experiment [1] came to 412. Moreover, the inhibition in experiment [1] was -1.6% (inactive); in experiment [3], -15.3% (inactive); in experiment [7] it was 9.08% (inactive); in experiment [8], 20% (inactive). Further, in experiment [2], the inhibition of aggregation was 20% (inactive). In addition, the nuclei count was found to be 91.6% in experiment [2] and 89.3% in experiment [3]. For the same compound, in experiment [4], the fluorescence slope is -0.397 (inactive). Further, the NADPH fluorescence slope in experiment [5] was -2.3e-05 (inactive). For the same compound, the slope in experiment [6] is 0.00369 (inactive).
For `c1ccc(-n2cnc3cc(NCc4ccccn4)ccc32)cc1`, in experiment [1], the cell count was determined as 469. In addition, the inhibition was -5.7% (inactive) in experiment [1], -28.1% (inactive) in experiment [3], 20.8% (inactive) in experiment [7] and -8.3% (inactive) in experiment [8]. The inhibition of aggregation in experiment [2] is 25.1% (inactive). Besides, the nuclei count in experiment [2] was found to be 102%; in experiment [3] it was 183%. Besides, the fluorescence slope in experiment [4] is -0.596 (inactive). Moreover, the NADPH fluorescence slope in experiment [5] is -4.4e-05 (inactive). For the same compound, the slope in experiment [6] is 0.00529 (inactive).
Regarding `CC1CN(C(=O)CSc2nnc(-c3ccc(Cl)cc3)n2C)CC(C)O1` (stereo not given), the cell count in experiment [1] came to 345. The inhibition in experiment [1] was 1.1% (inactive); in experiment [3], -122% (inactive); in experiment [7] it was -5.39% (inactive); in experiment [8] it was -17.3% (inactive). In addition, the inhibition of aggregation in experiment [2] is -13.2% (inactive). Besides, the nuclei count in experiment [2] was 91.5%; in experiment [3] it was 124%. For the same compound, the fluorescence slope in experiment [4] is -0.275 (inactive). In addition, in experiment [5], the NADPH fluorescence slope was -3.8e-05 (inactive). Further, the slope in experiment [6] was 0.00669 (inactive).
As to `O=C(c1ccc2nc(N3CCCCC3)sc2c1)N1CCN(c2ccccn2)CC1`, the cell count in experiment [1] stood at 669. The inhibition is -0.8% (inactive) in experiment [1], 5% (inactive) in experiment [3], -4.41% (inactive) in experiment [7] and 3.71% (inactive) in experiment [8]. In addition, in experiment [2], the inhibition of aggregation was -24.8% (inactive). The values for the nuclei count in experiment [2] and in experiment [3] were 99.9% and 118%, respectively. Moreover, the fluorescence slope in experiment [4] is -0.589 (inactive). Besides, the NADPH fluorescence slope in experiment [5] is 5.6e-06 (inactive). Also, the slope in experiment [6] is 0.00632 (inactive).
For `Cn1c(=O)c2c(nc(SCC(=O)NCc3ccco3)n2C)n(C)c1=O`, the cell count in experiment [1] was found to be 616. The inhibition in experiment [1] is 1.7% (inactive); in experiment [3] it was -63.1% (inactive); in experiment [7] it was 3.04% (inactive); in experiment [8], 5.37% (inactive). In addition, the inhibition of aggregation in experiment [2] is 19% (inactive). Besides, the nuclei count in experiment [2] is 78.5%; in experiment [3], 100%. Further, in experiment [4], the fluorescence slope is -0.611 (inactive). For the same compound, in experiment [5], the NADPH fluorescence slope is 1.2e-05 (inactive). The slope in experiment [6] was 0.00578 (inactive).
On to `Oc1ccc2ccccc2c1CN1CCN(c2ccccc2F)CC1`, for which the cell count in experiment [1] amounted to 564. In addition, the inhibition is 2.2% (inactive) in experiment [1], 9.5% (inactive) in experiment [3], 9.17% (inactive) in experiment [7] and 26.6% (inactive) in experiment [8]. In addition, the inhibition of aggregation in experiment [2] was 7.8% (inactive). Further, the nuclei count in experiment [2] amounted to 107%; in experiment [3], 111%. Also, the fluorescence slope in experiment [4] is -0.574 (inactive). Moreover, in experiment [5], the NADPH fluorescence slope was -3.4e-05 (inactive). The slope in experiment [6] is 0.00592 (inactive).
